Among all 68,000 compounds or so, about 2,700 (4%) showed an effect of 50% or more. The sample as a whole holds a higher share of strong results than the screen did.

The subject of this test is Plasmodium berghei. Nature of the test: Screen against P. berghei liver stage (PbLuc), transformed with Luciferase, at 2uM. The test is classed as functional, HepG2. Particulars: tested at 2 uM.
As for `COCCN1C[C@H]2CN(C(=O)C3CC3)CCN2C1=O`, the INHIBITION is given as 14.65%.

In the case of `NC(=O)c1cc(C2CC2)nc2ccc(F)cc12`, the INHIBITION came to -28.49%.

As to `CCC(=O)N1CCC2(C=C(C(=O)N(C)C)c3ccccc32)CC1`, the INHIBITION is -19.05%.

As for `CC(C)COC(=O)N1CCCN(C(C)c2nc(C(C)C)no2)CC1` (stereo not drawn), the INHIBITION came to 4.49%.

As for `Cc1nc(CN2CCOC3(CCCC3)C2)oc1C`, the INHIBITION came to 20.49%.

Take `CN(CC(C)(CO)CO)C(=O)Nc1cc(F)cc(Cl)c1`: the INHIBITION turned out to be -4.57%.

In the case of `CSC1(CNC(=O)N(C)Cc2sccc2C)CCOCC1`, the INHIBITION worked out at 57.16%.

Consider `CC(C)(C)OC(=O)NCC1CCCCN1Cc1ccccn1` (stereo not drawn), for which the INHIBITION is -43.28%.

As for `Cc1cc(CN2CCOC(CN(C)C)C2)no1` (stereo not drawn), the INHIBITION is reported as 16.64%.

`CNc1cc(C)nc(N2Cc3cnn(Cc4ccc(F)cc4)c3C2)n1`: the INHIBITION is on record as 52.03%.

Take `CCN(CC1CCCO1)C(=O)Nc1cc(OC)c(OC)cc1C` (stereo not drawn): the INHIBITION was -19.76%.

For `CC(C)Cc1nc(CN2CCOC(Cn3cncn3)C2)no1` (stereo not drawn), the INHIBITION amounted to 40.17%.

As for `COc1ccc(-c2nnc(CNCCn3cccn3)o2)cc1`, the INHIBITION is recorded as -16.99%.

For `CC1CCN(C(=O)CN2CC(c3nc(C4CC4)no3)C2)CC1`, the INHIBITION is 12.57%.

Regarding `Cc1cc2c(N3CCCC(OCc4cccnc4)C3)ncnc2s1` (stereo not drawn), the INHIBITION is 3.62%.

Regarding `COCC(=O)NCCn1ccc2c(OC)cccc21`, the INHIBITION is 50.32%.

As to `Cc1cc(C)n(C2CCN(Cc3c(-c4cc(C)on4)nn(C)c3Cl)C2)n1` (stereo not drawn), the INHIBITION is reported as -11.77%.

With `CC(=O)N1CCC(c2ccnc(Nc3cnccn3)n2)C1` (stereo not drawn), the INHIBITION was found to be 28.45%.

Regarding `CSc1cc2c(cc1NC(=O)N(C)Cc1ccncc1)OCCO2`, the INHIBITION is listed as -10.36%.

Turning to `c1cnc(N2CCCC(c3cc4cccnc4[nH]3)C2)nc1` (stereo not drawn), the INHIBITION is listed as 14.47%.

Consider `CCCn1nccc1NC(=O)CN1CCc2c(nc(C3CC3)n2C)C1`, for which the INHIBITION is 49.6%.

As for `O=C1CCCN1Cc1nnc2n1CCN(Cc1ccoc1)CC2`, the INHIBITION worked out at -11.91%.

Regarding `CC1CCCCN1CCNC(=O)c1ccn(-c2cccc(F)c2)n1` (stereo not drawn), the INHIBITION came out at 2.18%.

Turning to `COCC(=O)NC1CC2(CCN(Cc3ccco3)CC2)c2ccccc21` (stereo not drawn), the INHIBITION stood at -40.39%.

`COc1cccc(-c2cc(NCCN(C)C)nc3[nH]ccc23)n1`: the INHIBITION came out at 0.51%.

`COc1ccc(CN(C)C(=O)CN2CC(n3cc(C)cn3)C2)cc1F`: the INHIBITION was -6.33%.

In the case of `Cc1ccc(CN[C@@H]2CO[C@H](CNS(=O)(=O)c3ccccc3)[C@H]2O)cc1`, the INHIBITION was -6.18%.

As for `O=C(CN1CCCC1c1nc2cc(F)ccc2[nH]1)NCc1ccccn1` (stereo not drawn), the INHIBITION is 57.75%.

With `COc1ccc2c(OCC(=O)NC(C)(C)C)ccnc2c1`, the INHIBITION came to -3.8%.

As to `CCc1nc(C)c(C(=O)NCC2COc3cc(OC)ccc3C2)o1` (stereo not drawn), the INHIBITION is reported as 76.56%.

As to `FC(F)(F)c1ccc2nc([C@H]3CCN(C4CCC4)C3)[nH]c2c1`, the INHIBITION is 2.22%.

Regarding `CO[C@@H]1CCN(C(=O)c2ccsc2)[C@@H]2CN(CC3CC3)C[C@@H]21`, the INHIBITION came to 54.01%.

As to `CCc1ncc(C(=O)N2CCN(c3cnn(C)c(=O)c3)CC2)cn1`, the INHIBITION is recorded as 24.36%.

Turning to `COc1ccc(C2=CCN(C(=O)C3CCS(=O)(=O)C3)CC2)cc1` (stereo not drawn), the INHIBITION was -7.13%.

As for `CCN(CCSc1ccccc1)C(=O)c1cn(C2CCC(N)CC2)nn1` (stereo not drawn), the INHIBITION was found to be 50.61%.

Consider `Cc1cc(C(=O)NCc2cccnc2OC(C)C)no1`, for which the INHIBITION worked out at 51.19%.

Regarding `Cc1ccc(S(=O)(=O)NCc2cccc(C(=O)N3CCCC3)c2)cc1F`, the INHIBITION is reported as 47.84%.

Regarding `Cc1ncc2c(c1CNC(=O)C1(C)CCCCO1)CCNC2` (stereo not drawn), the INHIBITION came to -17.55%.

As to `O=C(Nc1ccccc1)NC1CCN(C2CCOC2)CC1` (stereo not drawn), the INHIBITION is listed as -22.24%.

For the compound `Cc1cc(C(=O)N2CCC3(C2)CN(c2ccsc2)C(=O)CN3C)[nH]n1` (stereo not drawn), the INHIBITION is 13.04%.

In the case of `CCC(CNC(=O)NCc1cc[nH]n1)N1CCCC1` (stereo not drawn), the INHIBITION is 76.6%.

As to `COC1CCN(S(=O)(=O)N2CCCC(c3cccc(C(=O)O)c3)C2)CC1` (stereo not drawn), the INHIBITION came out at 57.59%.

In the case of `CCn1nc(C)cc1S(=O)(=O)N1CCC2(CC(=O)NC2=O)C1` (stereo not drawn), the INHIBITION is given as 5.28%.

Consider `CC(C)N(C)[C@@H]1CCN(c2ncccn2)[C@H]1Cc1ccncc1`, for which the INHIBITION came out at 11.9%.

Take `CC(C)c1csc(NC(=O)NC2CCCN(c3cnn(C)c3)C2)n1` (stereo not drawn): the INHIBITION is -20.08%.

In the case of `CN(C)C(=O)CO[C@H]1CO[C@@]2(CCN(Cc3ccsc3)C2)C1`, the INHIBITION turned out to be -9.99%.

For `CNC(=O)COc1ccccc1CNCc1c(C)noc1C`, the INHIBITION is 57.75%.

Turning to `N#Cc1ccc(N2CCCN(CCCn3cncn3)CC2)cc1`, the INHIBITION was -27.36%.

On to `O=S(=O)(NCCCn1cncn1)c1ccc2c(c1)OCCCO2`, for which the INHIBITION is -56.09%.

For `O=C(NCc1ccco1)[C@@H]1CC[C@@H]2[C@@H](CCN2CC2CC2)O1`, the INHIBITION was 22.89%.

For the compound `COC1CCN(CCNc2ncc(Br)cc2C)CC1`, the INHIBITION is given as -4.26%.

As to `Cc1ccc(-c2nc(CN3CCn4c(C)nnc4C3)cs2)o1`, the INHIBITION is 42.58%.

In the case of `O=C(NC[C@H]1OC[C@@H]2CN(Cc3ccco3)CC[C@@H]21)c1cccnc1`, the INHIBITION was -36.8%.
